Assay [1] can be described thus: NCI Yeast Anticancer Drug Screen. Data for the rad50 strain (AID 155).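 Further: 0% = growth of vehicle-only cultures of the same strain.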 The following applies: S. cerevisiae rad50 strain growth inhibition, hits give high values. An outline of the steps:
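Cells are treated with compound, grown, and their growth is then scored against vehicle-only cultures of the same repair-deficient yeast strain.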

Assay [2] can be described thus: NCI Yeast Anticancer Drug Screen. Data for the mec2-1 strain (AID 157). Particulars: S. cerevisiae mec2-1 strain, hits give high values. In outline:
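mec2-1 yeast strain, carrying an alteration in DNA damage repair or cell cycle control, was exposed to compounds; growth inhibition was measured relative to vehicle-treated controls.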

A short description of assay [3]: NCI Yeast Anticancer Drug Screen. Data for the sgs1 mgt1 strain (AID 161).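 Further: 0% = growth of cultures given vehicle only.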 The following applies: S. cerevisiae sgs1 mgt1 strain, hits give high values. In outline:
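Compounds are added to genetically altered yeast, and growth is compared with cultures given vehicle alone to give percent inhibition.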

Assay [4] in a line: NCI Yeast Anticancer Drug Screen. Data for the cln2 rad14 strain (AID 165).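 Further: 0% = growth equal to vehicle treated cultures.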 The following applies: S. cerevisiae cln2 rad14 strain, hits give high values. In outline:
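Yeast carrying cln2 and rad14 alterations (cell cycle control and DNA damage repair) were exposed to compounds. Growth inhibition was measured against vehicle-treated controls.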

Assay [5] in a line: NCI Yeast Anticancer Drug Screen. Data for the bub3 strain (AID 167). The following applies: S. cerevisiae bub3 mutant strain, hits give high values. In outline:
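Part of a panel of yeast mutants defective in DNA damage repair or cell cycle regulation. Each strain is grown with compound, and inhibition is calculated relative to solvent-treated cultures.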

Assay [6] is described as follows: NCI Yeast Anticancer Drug Screen. Data for the mlh1 rad18 strain (AID 175). Particulars: S. cerevisiae mlh1 rad18 strain growth inhibition, hits give high values. In outline: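 Growth inhibition of the yeast strain was measured after compound exposure and expressed relative to vehicle-treated controls. The strain carries defined defects in DNA damage repair.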
Setting [7] is: at 5.0 µM (retest, dose inferred, filed as 0.5).
The mark [8] stands for this setting: at 50.0 µM (retest, dose inferred, filed as 5.0).

SMILES strings stand for the structures. About 79,000 compounds went through this panel and 15% of them were active in at least one assay; those are over-represented in the sample as a whole. Values without a mark were called inactive. The source made the active and inactive calls. No stated cut-off is given here; in the data, active means growth inhibition above about 70%; inactive means the rest. *1 amine or outer side, *2 acyl side, *3 side chain or, on linkers, in order; H or OH if unused. Where a SMILES comes first, the peptide text is derived from it. [ ]: non-standard residue; d: D form. X2 = CC[C@H](C)[C@H](OC(=O)[C@@H](C)[C@@H](CC)N[*:1])C(=O)[*:2]; X3 = C[C@H](N[*:1])C(=O)C(C)(C)C(=O)[*:2]; NMeY = CN[C@@H](Cc1ccc(O)cc1)C(=O)O; NMeL = CN[C@@H](CC(C)C)C(=O)O; NMeV = CN[C@H](C(=O)O)C(C)C

Experimental findings from PubChem BioAssay (NCI) are described below.

`CCOP(=O)(OCC)Oc1cc(C)c(SC#N)c(C)c1`: the growth inhibition in assay [1] (setting [7]) is -6%; in assay [1] (setting [8]) it was -7%; in assay [1] (at 50.0 µM), 29.6%; in assay [2] (setting [7]) it was -2%; in assay [2] (setting [8]), 3%; in assay [2] (at 50.0 µM), 20.6%. The growth inhibition in assay [3] (setting [7]) was 10%; in assay [3] (setting [8]), 25%; in assay [3] (at 50.0 µM), 17.1%; in assay [4] (setting [7]), -7%; in assay [4] (setting [8]), -6%; in assay [4] (at 50.0 µM), 66.3%. In addition, the growth inhibition in assay [5] (setting [7]) was -3%; in assay [5] (setting [8]) it was 18%; in assay [5] (at 50.0 µM), 53.7%; in assay [6] (setting [7]), 10%; in assay [6] (setting [8]) it was 76% (active); in assay [6] (at 50.0 µM) it was 34%.
For `C[C@]12CC[C@H](OC(=O)COc3ccc(N(CCCl)CCCl)cc3)C[C@@H]1CC[C@@H]1[C@@H]2CC[C@]2(C)NC(=O)CC[C@@H]12`, the growth inhibition in assay [1] (setting [7]) is 17%; in assay [1] (setting [8]), 50%; in assay [1] (at 50.0 µM) it was 70% (active); in assay [2] (setting [7]) it was 7%; in assay [2] (setting [8]), 11%; in assay [2] (at 50.0 µM) it was 49.2%. The growth inhibition in assay [3] (setting [7]) was 19%; in assay [3] (setting [8]), 57%; in assay [3] (at 50.0 µM) it was 19.1%; in assay [4] (setting [7]) it was 17%; in assay [4] (setting [8]), 36%; in assay [4] (at 50.0 µM), 5.4%. The growth inhibition in assay [5] (setting [7]) is 22%; in assay [5] (setting [8]), 59%; in assay [5] (at 50.0 µM), 16.1%; in assay [6] (setting [7]) it was 25%; in assay [6] (setting [8]) it was 48%; in assay [6] (at 50.0 µM), 8.2%.
As for `CC[C@H](C)[C@@H]1OC(=O)[C@@H](C)[C@@H](CC)NC(=O)[C@H](C)NC(=O)C(C)(C)C(=O)[C@H](C)NC(=O)[C@H](Cc2ccc(OC)cc2)N(C)C(=O)[C@H](C(C)C)N(C)C(=O)CNC(=O)[C@H](CC(C)C)N(C)C(=O)CNC1=O` (cyclo(A[X2]G[NMeL]G[NMeV][NMeY](Me)[X3])), the growth inhibition was 99% (active) in assay [1] (setting [7]); 99% (active) in assay [1] (setting [8]); 92% (active) in assay [1] (at 50.0 µM); 99% (active) in assay [2] (setting [7]); 99% (active) in assay [2] (setting [8]); 94% (active) in assay [2] (at 50.0 µM). The growth inhibition was 99% (active) in assay [3] (setting [7]); 99% (active) in assay [3] (setting [8]); 93% (active) in assay [3] (at 50.0 µM); 98% (active) in assay [4] (setting [7]); 98% (active) in assay [4] (setting [8]); 91% (active) in assay [4] (at 50.0 µM). Also, the growth inhibition is 99% (active) in assay [5] (setting [7]); 98% (active) in assay [5] (setting [8]); 92.7% (active) in assay [5] (at 50.0 µM); 96% (active) in assay [6] (setting [7]); 97% (active) in assay [6] (setting [8]); 90.2% (active) in assay [6] (at 50.0 µM).
In the case of `[O-][n+]1onc2ccccc21`, the growth inhibition was 47% in assay [1] (setting [7]); 99% (active) in assay [1] (setting [8]); 98.3% (active) in assay [1] (at 50.0 µM); 30% in assay [2] (setting [7]); 99% (active) in assay [2] (setting [8]); 52% in assay [2] (at 50.0 µM). In addition, the growth inhibition is 29% in assay [3] (setting [7]); 99% (active) in assay [3] (setting [8]); 49.9% in assay [3] (at 50.0 µM); 34% in assay [4] (setting [7]); 99% (active) in assay [4] (setting [8]); 97.7% (active) in assay [4] (at 50.0 µM). Also, the growth inhibition was 38% in assay [5] (setting [7]); 99% (active) in assay [5] (setting [8]); 46.7% in assay [5] (at 50.0 µM); 63% in assay [6] (setting [7]); 99% (active) in assay [6] (setting [8]); 98.2% (active) in assay [6] (at 50.0 µM).
